Assay outcomes as filed in PubChem.
AMA1 RON2 block = qHTS for Inhibitors of AMA1-RON; Towards Development of Antimalarial Drug Lead: Primary Screen. Potency, µM (titrated, usually from 58.2 µM), usual class: inhibitors. AlphaScreen AMA1-biotinylated RON2 peptide binding. Plasmodium falciparum AMA1 (3D7) - RON2 peptide interaction. 360,000 compounds, 0.2% hits; note: nearly all actives have a fitted effect of over 45% in size
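AMA1 (3D7) with his tag at 25 nM final met compounds first, then biotinylated RON2 peptide at 25 nM; detection used donor plus acceptor beads, 10 µg/mL apiece, read by AlphaScreen after 30 min at room temperature.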
Pf growth 48h = Primary qHTS for delayed death inhibitors of the malarial parasite plastid, 48 hour incubation. P. falciparum luciferase growth in erythrocytes, 48 h. Potency, µM (top dose mostly 28.7 µM), usual class: inhibitors. 310,000 compounds, 5.9% hits. AID 504832, 2011
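Luciferase-expressing parasites in RBCs, 2% Hct / 0.1% parasitemia final; RPMI 1640 + 0.5% Albumax; 37 C, 5% CO2, one generation; luminescence read-out, lower signal = inhibition.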
HCV inhibitor = qHTS Assay for Inhibitors of Hepatitis C Virus (HCV); 340,000 compounds, 3.4% hits; Huh7.5.1 HCVcc-Cre infection, luciferase reporter, 44 h; Potency, µM (doses to about 41.8 µM), most hits filed as inhibitors; AID 651820, 2012
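Seed cells (1,000/well) for 4 h; treat with compound and infect with HCVcc-Cre, moi about 0.5. Incubate 44 h, then detect luciferase activity.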
Pf growth 96h = Primary qHTS for delayed death inhibitors of the malarial parasite plastid, 96 hour incubation | P. falciparum luciferase reporter growth, 96 h | 320,000 compounds, 6.9% hits | Potency, µM (highest dose often 28.7 µM), actives largely listed as inhibitors
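Cell-based qHTS: luciferase-tagged P. falciparum in erythrocytes (2% hematocrit, 0.05% parasitemia final) incubated with compounds for 96 hours, 37 C, 5% CO2; luciferase detection reagent then added and luminescence measured.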
Cycloheximide cs = Cycloheximide Counterscreen for Small Molecule Inhibitors of Shiga Toxin. 300,000 compounds, 12% hits. max response, %. AID 2314, 2010. cell reporter, cycloheximide protein synthesis inhibition counterscreen; in the data active = max response mostly above about 13%, no sharp cut-off; inactive = mostly below about 14%; note: read at 38.3 µM for the half of the compounds with a filed dose
Shiga toxin inh = A qHTS for Small Molecule Inhibitors of Shiga Toxin | 290,000 compounds, 9.2% hits | inhibition, % at 38.7 µM | Vero cells, Shiga toxin protein synthesis inhibition reporter; in the data active = inhibition mostly above about 28%, no sharp cut-off; inactive = mostly below about 43%
Numbers stand for hits; – = inactive; ? = inconclusive; · = no result shown; [ ] = dose if it differs, or a comment. Compounds with a hit are over-represented: about 21% of the library has one in this group of screens. Unless noted, calls come from the whole dose curve; as a rule, active = well fitted curve in the direction sought with a large enough effect; inconclusive = small, poorly fitted or top-dose-only effect, or another doubt; inactive = no such curve, though single readings can be large; an effect the other way counts as inactive or inconclusive.

SMILES | AMA1 RON2 block | Pf growth 48h | HCV inhibitor | Pf growth 96h | Cycloheximide cs | Shiga toxin inh
CC[C@H](C)[C@H](NC(=O)[C@H](C)NC(=O)[C@H](CC(=O)O)NC(=O)[C@H](CO)NC(=O)[C@@H](N)Cc1cnc[nH]1)C(=O)N[C@@H](Cc1ccccc1)C(=O)N[C@H](C(=O)N[C@@H](CCC(N)=O)C(=O)N[C@@H](CCC(N)=O)C(=O)N[C@@H](Cc1ccc(O)cc1)C(=O)N[C@@H](CO)C(=O)N[C@@H](CCCCN)C(=O)N[C@@H](CC(C)C)C(=O)N[C@@H](CC(C)C)C(=O)N[C@@H](C)C(=O)N[C@@H](CCCCN)C(=O)N[C@@H](CC(C)C)C(=O)N[C@@H](C)C(=O)N[C@@H](CC(C)C)C(=O)N[C@@H](CCC(N)=O)C(=O)N[C@@H](CCCCN)C(=O)N[C@@H](Cc1ccc(O)cc1)C(=O)N[C@@H](CC(C)C)C(=O)N[C@@H](C)C(=O)N[C@@H](CO)C(=O)N[C@H](C(=O)N[C@@H](CC(C)C)C(=O)NCC(=O)N[C@@H](CO)C(=O)N[C@@H](CCCNC(=N)N)C(=O)N[C@H](C(=O)N[C@@H](CO)C(=O)N1CCC[C@H]1C(=O)N1CCC[C@H]1C(=O)N1CCC[C@H]1C(N)=O)[C@@H](C)O)[C@@H](C)CC)[C@@H](C)O | · | · | · | · | – | –
COC(=O)C[C@H]1C[C@H]2c3cc(NC(=O)NC4CCCC4)ccc3O[C@H]2[C@@H](CO)O1 | – | · | · | · | · | ·
CCc1nc2ccc(C(=O)NCC3CCCCC3)cn2c1N(C)Cc1nccs1 | – | · | · | · | · | ·
O=C(Nc1nc(-c2ccccn2)cs1)c1ncc(Cl)c(Cl)c1Cl | ? | ? | – | 13.1µM | – | –
CC1(C)OC(=O)C2=C(C[C@@H](CCC(F)(F)F)O[C@H]2c2ccc(F)cc2)O1 | – | · | · | · | · | ·
O=C(Nc1ccc(Cl)cc1F)C1CCN(S(=O)(=O)c2cccc3nonc23)CC1 | – | – | ? | ? | – | –
Nc1cccc(-c2nc3ccccc3s2)c1 | – | · | – | – | 31 | 69
Oc1ccccc1CNc1cccc2cccnc12 | – | – | – | – | 45 | 62
O=C(CSc1ncnc2c1sc1ccccc12)Nc1ccc(Br)cc1 | – | – | – | 13.1µM | – | –
O=[N+]([O-])c1ccccc1CNCCO | – | – | – | – | · | ·
CCCC[C@@H](CNC)NC[C@H](Cc1ccc(O)cc1)NCCc1ccc(OCC)cc1 | – | 2.6µM | ? | 0.93µM | – | –
O=c1c2ccccc2nc(CSc2nnnn2-c2ccccc2)n1-c1ccccc1Cl | – | ? | ? | 11.7µM | – | –
O=C(Nc1ccc([N+](=O)[O-])cc1)c1ccc(S(=O)(=O)N2CCCC2)cc1 | – | ? | – | 12µM | – | –
Oc1cccc2cccnc12 | · | ? | · | ? | – | –
CC(C)CCn1c(SC(C)C(=O)NC2CC2)nc2ccccc2c1=O (stereo not drawn) | – | ? | ? | ? | · | ·
CCOC(=O)CNc1nc(Cl)nc(N2CCCCC2)n1 | – | – | – | – | 12 | –
COc1cc(OC)cc(C(=O)NCCOc2ccccc2)c1 | – | · | – | – | 31 | 77
Cc1cccc(NC(=S)NC2CC3CCCC(C2)N3Cc2cccs2)c1 (stereo not drawn) | – | ? | ? | 10.4µM | – | –
COc1cc(/C=C/C(=O)O)cc(S(=O)(=O)Nc2ccc(S(=O)(=O)N3CCCCC3)cc2)c1OC | – | – | – | – | · | ·
CC(=O)Nc1cc(C(=O)NCc2ccco2)ccc1Sc1ccc(C)cc1 | –[11.6 µM] | – | – | ? | – | –
COc1ccc(CN2C(=O)C(CC(=O)NC3CCCCC3)CC(C(=O)N(C(C)C)C(C)C)=C2C)cc1 (stereo not drawn) | – | · | · | · | · | ·
CSc1ccc(CNC(C)C(O)c2ccccc2)cc1 (stereo not drawn) | – | 1.9µM | – | – | – | –
C=C1C(=O)OC2CC(C)C3C=CC(=O)C3(C)C(O)C12 (stereo not drawn) | – | · | 2.51µM | · | · | ·
Cc1ccc2c(c1)C1CN(C)CCC1N2C(=O)c1ccc(Cl)c(S(=O)(=O)N2CCOCC2)c1 (stereo not drawn) | – | ? | – | ? | – | –
O=C(Nc1ccc(OC(F)(F)F)cc1)c1[nH]ncc1[N+](=O)[O-] | – | – | ? | ? | 43 | 78
SMILES | AMA1 RON2 block | Pf growth 48h | HCV inhibitor | Pf growth 96h | Cycloheximide cs | Shiga toxin inh
COC(=O)C1CCN(C(=O)COc2ccc(Cl)cc2)CC1 | – | – | – | ? | – | –
Cc1ccc(Sc2nc(-c3ccccc3)nnc2C(F)(F)F)cc1 | – | 13µM | ? | – | – | –
O=C(COC(=O)C1CC(=O)N(Cc2ccco2)C1)Nc1nc(-c2ccc(F)cc2)cs1 (stereo not drawn) | – | · | ? | · | · | ·
CC(C)[n+]1ccn(C2=C([O-])c3ccccc3C(=O)/C2=N\S(=O)(=O)c2ccccc2)c1 | – | 6.6µM | ? | ? | – | –
CCCc1ccc(S(=O)(=O)N2CCN(C(C)C(=O)NCc3ccc(OC)cc3)CC2)cc1 (stereo not drawn) | – | ? | ? | ? | · | ·
Cc1cc(C)cc(NC(=O)C2CCCN(S(=O)(=O)c3cnc[nH]3)C2)c1 (stereo not drawn) | – | – | – | 3.3µM | – | –
C[C@H](CO)N1C[C@H](C)[C@@H](CN(C)C(=O)Nc2ccccc2)Oc2ccc(NC(=O)CCC(F)(F)F)cc2C1=O | – | · | – | · | · | ·
CC(C)(C)c1ccc(S(=O)(=O)N2CCN(C(=O)C3CCC3)CC2)cc1 | – | ? | ? | ? | – | –
O=C(C1CCC1)N1CCc2cc(S(=O)(=O)Nc3ccc4c(c3)OCO4)ccc21 | – | ? | ? | – | – | –
O=C(O)CCC(=O)N1CCc2cc(S(=O)(=O)Nc3ccc4c(c3)OCCO4)ccc21 | – | · | – | 13µM | – | –
N#Cc1cccnc1N1CCN(C(=O)c2cccc3c2C(=O)c2ccc(Cl)cc2S3(=O)=O)CC1 | – | ? | 13µM | ? | · | ·
CC(C)C[C@H](NC(=O)N1CCn2c1nc1ccccc12)C(=O)N[C@H](Cc1ccccc1)C(=O)O | – | – | – | ? | – | –
C=C1C(=O)O[C@@H]2C[C@@H](C)[C@@H]3C4OC4C(=O)[C@@]3(C)[C@@H](O)[C@H]12 (stereo partly drawn) | – | 3.29µM | ? | 3.29µM | – | –
Cc1ccc(C)c(C(O)c2ncc(-c3cccc(C(F)(F)F)c3)[nH]2)c1 (stereo not drawn) | – | · | · | · | · | ·
CCCC[n+]1ccn(C2=C([O-])c3ccccc3C(=O)/C2=N\S(=O)(=O)c2ccccc2)c1 | – | 1.9µM | 11µM | 8.3µM | – | –
CC[C@H](C)[C@H](NC(=O)[C@H](C)NC(=O)[C@@H](N)C(C)C)C(=O)N[C@H](C(=O)N[C@H](C(=O)N[C@@H](CC(C)C)C(=O)N[C@H](C(=O)N[C@@H](CCCCN)C(=O)O)C(C)C)C(C)C)[C@@H](C)O | · | · | · | · | – | –
CC(O)CNc1nc2c(c(=O)n(C)c(=O)n2C)n1Cc1cccc(Br)c1 (stereo not drawn) | – | – | 11.2µM | – | – | –
c1ccc(-n2ccnc2)cc1 | – | – | – | – | – | –
CC(=O)Nc1cc2nn(-c3ccccc3)nc2cc1Cl | – | – | – | – | 26.1 | 64.0
NC(=S)NNc1cccc2cccnc12 | – | 7.4µM | ? | ? | 19 | 39
Cc1csc(NC(=O)C2CCCN(S(=O)(=O)c3cnc[nH]3)C2)n1 (stereo not drawn) | – | · | – | 12µM | – | –
Cc1cccn2c(CNCCc3ccccn3)c(C(=O)N3CCOCC3)nc12 | – | ? | – | 13µM | – | –
CC(Sc1nc2ccccc2c(=O)n1C)C(=O)N(C)C1CCCCC1 (stereo not drawn) | – | 1.9µM | ? | ? | · | ·
